In PubChem BioAssay (NCATS):
For part of these data: Results with a measured potency or affinity are listed apart. Active and inactive are the calls of the source.

Legend:
[1] = qHTS profiling of the MIPE4 collection as inhibitors of Plasmodium falciparum (DD2) proliferation (AID 743345); details: P. falciparum Dd2 in erythrocytes, SYBR Green DNA, 72 h; at 28.5 µM (top of the series) unless noted
Summary of the method: (§1)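 Erythrocytes infected with P. falciparum (0.3% parasitemia, 2.5% hematocrit) incubated with compounds 72 h at 37 C, 5% CO2. Lysis with saponin/Triton buffer containing SYBR Green I, overnight at room temperature in the dark; DNA fluorescence (485/535 nm) normalised to 0.29 uM artemisinin and DMSO.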

[2] = Ebola virus entry assay, blue channel fluorescence
[3] = Ebola virus entry assay, green fluorescence channel
[4] = Ebola virus entry assay, ratio channel readout
[5] = Ebola virus entry assay, blue channel fluorescence; remark: listed apart in the source
[6] = Ebola virus entry assay, green channel fluorescence
[7] = qHTS profiling of the MIPE4 collection as inhibitors of Plasmodium falciparum (HB3) proliferation (AID 743347);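 note: plate controls were DMSO vehicle wells for no effect and artemisinin wells for full effect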; details: P. falciparum HB3 in erythrocytes, SYBR Green DNA, 72 h; at 28.5 µM (top of the series) unless noted
Summary of the method: as §1

[8] = Ebola virus entry assay, blue channel fluorescence; remark: listed apart in the source
[9] = Ebola virus entry assay, ratio channel

Structure (SMILES) | parasite growth remaining, % of DMSO control (lower = more inhibition) [1] [%] | outcome [2] | outcome [3] | outcome [4] | outcome [5] | outcome [6] | growth, % of control [7] [%] | outcome [8] | outcome [9]
CC(=O)N1CCN(c2ccc(OC[C@H]3CO[C@](Cn4ccnc4)(c4ccc(Cl)cc4Cl)O3)cc2)CC1 | 34.2 | inactive | inactive | inactive | inactive | – | – | – | –
CCC1=C(C)CN(C(=O)NCCc2ccc(S(=O)(=O)NC(=O)NC3CCC(C)CC3)cc2)C1=O (stereo not drawn) | – | – | inactive | inactive | inactive | inactive | – | – | –
NC(=O)COCCN1CCN(C(c2ccccc2)c2ccc(Cl)cc2)CC1 (stereo not drawn) | – | inactive | – | inactive | inactive | inactive | – | – | –
O=P1(N(CCCl)CCCl)NCCCO1 (stereo not drawn) | 54.1 | inactive | inactive | – | inactive | inactive | 65.9 | inactive | –
CO[C@@]1(NC(=O)Cc2cccs2)C(=O)N2C(C(=O)O)=C(COC(N)=O)CS[C@@H]21 | – | – | inactive | inactive | inactive | inactive | – | inactive | inactive
CC(=O)S[C@@H]1CC2=CC(=O)CC[C@]2(C)[C@H]2CC[C@@]3(C)[C@@H](CC[C@@]34CCC(=O)O4)[C@H]12 | – | inactive | – | inactive | inactive | – | – | – | –
CCC[C@@]1(CCc2ccccc2)CC(O)=C([C@H](CC)c2cccc(NS(=O)(=O)c3ccc(C(F)(F)F)cn3)c2)C(=O)O1 | – | inactive | inactive | inactive | inactive | – | – | – | –
